Assay outcomes as filed in PubChem.
This is a sample that favours compounds with a hit; in the whole collection about 12% have one here.
CHX counter – counter-screen for Shiga toxin inhibitors: cycloheximide protein synthesis inhibition | cell reporter, cycloheximide protein synthesis inhibition counterscreen | max response, % | 12% of 300,000 active | AID 2314; in the data active = max response mostly above about 13%, no sharp cut-off; inactive = mostly below about 14%; note: read at 38.3 µM for the half of the compounds with a filed dose
LASV entry inh – inhibitors of Lassa virus binding or cell entry. Lassa virus pseudotype entry inhibition, cell reporter. Potency, µM (highest dose often 37.9 µM), most hits filed as inhibitors. 1.2% of 300,000 active; calls by dose curve; tested in HEK293 cells; note: nearly all actives have a fitted effect of over 50% in size
Marburg entry inh – Marburg virus entry inhibition; Marburg virus pseudotyped entry inhibition, cell reporter; Potency, µM (titrated, usually from 37.8 µM), most hits filed as inhibitors; 1.8% of 300,000 active; calls by dose curve; tested in HEK293 cells
Shiga toxin inh – inhibitors of Shiga toxin in Vero cells; Vero cells, Shiga toxin protein synthesis inhibition reporter; inhibition, % at 38.7 µM; 9.2% of 290,000 active; in the data active = inhibition mostly above about 28%, no sharp cut-off; inactive = mostly below about 43%
Of the large screens only hits and unclear results are named; the others gave an inactive call; ! = not confirmed by another sample.

Nc1c(Cl)ncnc1Nc1ccc(C(=O)O)cc1	none (no result: CHX counter, Shiga toxin inh)
CC(=O)N/C(N)=N/c1nc2cc([N+](=O)[O-])ccc2o1	CHX counter 27.1, LASV entry inh inconclusive, Marburg entry inh inconclusive
COC(=O)N/N=C(\C)c1cccs1	CHX counter 11 (no result: LASV entry inh, Marburg entry inh)
Cc1cccn2c(=O)c3cc(C(=O)NC(C)C)n(C)c3nc12	none (no result: CHX counter, Marburg entry inh, Shiga toxin inh)
CC1OC(OCC2OC(Oc3cc(O)c4c(c3)OC(c3ccc(O)cc3)CC4=O)C(O)C(O)C2O)C(O)C(O)C1O (centres undefined)	none (no result: LASV entry inh, Marburg entry inh)
COc1cc(CC(=O)OCC(=O)N2C(C)CCCC2C)cc(OC)c1OC (centres undefined)	none (no result: LASV entry inh, Marburg entry inh)
C=CCN1C(=O)c2ccc(C(=O)N3CCN(S(=O)(=O)c4ccccc4Br)CC3)cc2C1=O	none (no result: CHX counter, Shiga toxin inh)
N/C(=N\OC(=O)c1cc([N+](=O)[O-])ccc1Cl)c1ccccn1	CHX counter 22.8, LASV entry inh inconclusive, Marburg entry inh inconclusive, Shiga toxin inh 58.0
Cc1cc(Cl)c2oc(C(=O)N(C)CCc3cnn(C)c3)c(C)c2c1	Marburg entry inh inconclusive
COc1ccc(/C=C2/SC(=S)N(Cc3ccccc3)C2=O)cc1O	Shiga toxin inh 120 (no result: LASV entry inh, Marburg entry inh)
COc1ccc(Cl)cc1NC(=O)CCNC(=O)OCc1ccccc1	none (no result: LASV entry inh, Marburg entry inh)
Cc1ccc(C(=O)N/N=C/c2ccc(-c3ccccc3[N+](=O)[O-])o2)cn1	CHX counter 19
CCN(CC(=O)Nc1ccc2c(c1)OCCO2)S(=O)(=O)c1ccc(C)cc1	none
COc1ccc(S(=O)(=O)N2CCN(C(=O)c3cc4c(s3)CCC4)CC2)cc1	LASV entry inh inconclusive (no result: CHX counter, Shiga toxin inh)
Cc1ccc(NC(=O)CSc2nc(-c3ccco3)nc3cc(=O)[nH]n23)cc1	none (no result: CHX counter, Marburg entry inh, Shiga toxin inh)
CC(C)c1nnc(NC(=O)COc2ccccc2[N+](=O)[O-])s1	CHX counter 20, Marburg entry inh inconclusive, Shiga toxin inh 96
CCOc1ccc(OCC)c(-c2c(=O)n(OCc3ccc(C(C)(C)C)cc3)c3ccccc3[n+]2[O-])c1	Marburg entry inh inconclusive
O=C(c1ccc2c(c1)CCN2S(=O)(=O)c1ccc(Cl)cc1)N1CCN(c2ccccc2F)CC1	none (no result: CHX counter, Shiga toxin inh)
CC(=O)O[C@@H]1N=C(c2ccccc2)c2ccccc2NC1=O	none (no result: CHX counter, LASV entry inh, Shiga toxin inh)
COc1ccc2nc(NC(=S)NC(=O)c3ccco3)sc2c1	CHX counter 34, Shiga toxin inh 127 (no result: LASV entry inh, Marburg entry inh)
CN(C)c1ccc(C(=O)N/N=C/c2ccccn2)cc1	CHX counter 58, Shiga toxin inh 75 (no result: LASV entry inh, Marburg entry inh)
O=C(OCC(=O)N1CCCC1)c1cc(Cl)ccc1Cl	none
COc1cccc(NC(=S)N2CCN(S(=O)(=O)c3ccccc3)CC2)c1	none
Cc1nc2cc(-c3ccccc3)[nH]n2c(=O)c1C	CHX counter 34.1, Shiga toxin inh 63.0 (no result: LASV entry inh, Marburg entry inh)
NS(=O)(=O)c1ccc(CCNC(=O)C(=O)c2cn(CC(=O)N3CCOCC3)c3ccccc23)cc1	none (no result: LASV entry inh, Marburg entry inh)
CCOC(=O)N1CCC(=NNC(=O)c2ccccc2F)CC1	CHX counter 49, Marburg entry inh inconclusive, Shiga toxin inh 25
O=C(COc1ccccc1F)Nc1ccc(S(=O)(=O)Nc2nccs2)cc1	none
O=C(Nc1cc(Cl)ncn1)c1ccccc1	none (no result: CHX counter, Shiga toxin inh)
COc1ccc2nc(NC(=O)CCc3ccc(OC)c(OC)c3)sc2c1	CHX counter 30 (no result: LASV entry inh, Marburg entry inh)
CCCNc1ncnc2c1cnn2-c1ccc(OC)cc1	none (no result: LASV entry inh)
O=C(Nc1ccc(N2CCOCC2)cc1)Nc1cnsn1	CHX counter 44.3, Marburg entry inh inconclusive, Shiga toxin inh 34.1
CCCCn1nnc(NC(=O)c2ccc(-c3ccccc3[N+](=O)[O-])o2)n1	CHX counter 27, Shiga toxin inh 49 (no result: LASV entry inh, Marburg entry inh)
COc1cccc(CCNC(=O)c2cnc3sc(N4CCCC4)nn3c2=O)c1	none (no result: CHX counter, LASV entry inh, Shiga toxin inh)
O=C1C(=O)N(Cc2cccnc2)[C@@H](c2ccccn2)/C1=C(\O)c1ccccc1	none (no result: CHX counter, LASV entry inh, Shiga toxin inh)
O=C(CSc1nnc(NC(=O)c2ccco2)s1)Nc1ccc(F)cc1F	none
Cc1n[nH]c(=S)n1/N=C/c1ccc(-c2ccccc2[N+](=O)[O-])o1	CHX counter 13
COc1ccc(C(=O)CSc2nnc(CNC(=O)c3ccc(OC)c(OC)c3)n2C)cc1	none
NC(=Nc1ccc(Cl)cc1)c1ccccc1	CHX counter 26, Marburg entry inh inconclusive
Cc1cccnc1NC(=O)Nc1ccccc1	CHX counter 27, Shiga toxin inh 49 (no result: LASV entry inh, Marburg entry inh)
COc1ccccc1-c1nnc(NC(=O)C(C)SC2=NCCS2)s1 (centres undefined)	none (no result: LASV entry inh, Marburg entry inh)
Brc1ccc(-c2csc(-c3ccncc3)n2)cc1	Marburg entry inh inconclusive, Shiga toxin inh 41.6
CCOC(=O)c1cnn(-c2ccc([N+](=O)[O-])cc2)c1N	CHX counter 15 (no result: LASV entry inh, Marburg entry inh)
Cn1ncc(Cl)c1C(=O)N/N=C/c1ccccn1	CHX counter 20
CC(=O)Nc1ccc(-c2csc(NC(=O)Cc3ccccc3F)n2)cc1	LASV entry inh inconclusive
CC1(c2ccccc2)CC(C)(C)n2c(O)c(C3=NC(=S)NC3=O)c3cccc1c32 (centres undefined)	none (no result: LASV entry inh, Marburg entry inh)
CN1CCN(C(c2ccc(C(F)(F)F)cc2)c2ccc3cccnc3c2O)CC1 (centres undefined)	LASV entry inh 7.9µM, Marburg entry inh inconclusive
